{"source": "PubChem BioAssay AID734", "about": "(The Scripps Research Institute Molecular Screening Center, 2007)", "note": "Among all 5,100 compounds or so, fewer than 10 were called active.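 The calls were made as follows: active = inhibition above the mean inhibition over all tested compounds plus 3 SD (cut at about 75% in these data); inactive = the rest.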 Only a sample is shown.", "data": [{"target": "Collagenase 3 (Homo sapiens) (UniProt P45452)", "experiment": "MMP13 inhibitors among fluorescent compounds, confirmation, biochemical, possible fluorescent artifacts, delta fluorescence (AID 734);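 also: 0% = DMSO only wells and 100% = 8 µM reference MMP13 inhibitor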", "conditions": "MMP13 fTHP FRET cleavage, delta fluorescence 4 h; hits give high values;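 each compound tested at 4 µM nominal in triplicate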", "values": [{"compound": "CCn1c(=O)c2cc(C(=O)N3CCOCC3)sc2c2ccccc21", "inhibition": "-2.27% (inactive)"}, {"compound": "COCCn1c(SCc2csc(-c3ccccc3)n2)nc2ccccc21", "inhibition": "3.46% (inactive)"}, {"compound": "COc1ccc(C(=O)/C=C/Nc2cccc(C)n2)cc1OC", "inhibition": "5.27% (inactive)"}, {"compound": "Cc1ccc(NC(=O)CC2Nc3ccccc3NC2=O)cc1Cl", "note": "(stereo unspecified)", "inhibition": "5.69% (inactive)"}, {"compound": "O=c1cc(CN2CCN(c3ccccc3)CC2)c2cc(O)c(-c3ccccc3)cc2o1", "inhibition": "8.57% (inactive)"}, {"compound": "O=C(NCc1cccnc1)c1nnc(Cc2ccc(F)cc2)o1", "inhibition": "2.89% (inactive)"}, {"compound": "Cc1ccc2nc(-c3ccc(SCC(=O)O)nc3)[nH]c2c1", "inhibition": "-13.3% (inactive)"}, {"compound": "Cc1ccc(-n2c(-c3ccncc3)nnc2-c2ccco2)cc1", "inhibition": "2.09% (inactive)"}, {"compound": "COc1ccc2[nH]c(=O)c(CN(CCCN(C)C)C(=O)Nc3ccccc3)cc2c1", "inhibition": "0.48% (inactive)"}, {"compound": "O=C(Cc1ccccc1)Nc1ccc2oc(-c3cccnc3)nc2c1", "inhibition": "-8.29% (inactive)"}, {"compound": "O=C(Nc1nc(-c2cc3ccccc3oc2=O)cs1)c1ccco1", "inhibition": "3.89% (inactive)"}, {"compound": "Cc1cc(C)c2c(n1)nn1c(N3CCN(c4ccccc4)CC3)cc(C)nc21", "inhibition": "-3.18% (inactive)"}, {"compound": "CCN1c2ccccc2-c2nc3ccccc3n2C1c1ccncc1", "note": "(stereo unspecified)", "inhibition": "2.69% (inactive)"}, {"compound": "CCCCN(CC)CCNC(=O)c1cc2c(=O)n(C)c3ccccc3c2n1C", "inhibition": "9.76% (inactive)"}, {"compound": "COc1ccccc1C(=O)Nc1ccc(S(=O)(=O)N2CCOCC2)cc1", "inhibition": "-0.87% (inactive)"}, {"compound": "CCCSc1n[nH]c(NC(C)=O)n1", "inhibition": "3.35% (inactive)"}, {"compound": "O=S(=O)(Nc1ccc(-c2nc3cccnc3s2)cc1)c1cccs1", "inhibition": "198% (active)"}, {"compound": "Cc1ccc(S(=O)(=O)Nc2ccccc2C(N)=O)cc1", "inhibition": "7.43% (inactive)"}, {"compound": "c1nc2sc3c(c2c2nnnn12)CCCC3", "inhibition": "2.51% (inactive)"}, {"compound": "O=C1CCCN1CCCNc1ncnc2c1cnn2-c1ccc(Cl)cc1", "inhibition": "3.23% (inactive)"}, {"compound": "Cc1ccc(S(=O)(=O)N2CCCC2C(=O)Oc2ccccc2)cc1", "note": "(stereo unspecified)", "inhibition": "5.98% (inactive)"}, {"compound": "c1ccc2sc(Cc3nnc4n3CCCCC4)nc2c1", "inhibition": "4.74% (inactive)"}, {"compound": "CCCN(Cc1cc2cc(OC)ccc2[nH]c1=O)C(=O)c1ccncc1", "inhibition": "4.53% (inactive)"}, {"compound": "O=C(NCc1cccnc1)c1cnn2ccccc12", "inhibition": "3.72% (inactive)"}, {"compound": "CCCCNC(=O)CC1Nc2ccccc2NC1=O", "note": "(stereo unspecified)", "inhibition": "4.58% (inactive)"}, {"compound": "CCOC(=O)N1CCN(C(=O)c2cnn3c(C)c(Cc4ccc(C)cc4)c(C)nc23)CC1", "inhibition": "-3.34% (inactive)"}, {"compound": "CCOC(=O)c1cc2c(=O)n3ccccc3nc2n(C(C)C)c1=NC(=O)c1ccncc1", "inhibition": "-11.4% (inactive)"}, {"compound": "COc1cc2c(=O)n(CC3CCCO3)c(=O)n(CC(=O)Nc3ccc(F)cc3F)c2cc1OC", "note": "(stereo unspecified)", "inhibition": "2.92% (inactive)"}, {"compound": "CC(C)(C)c1cc(=O)n2c(C#N)c(C#N)nc2[nH]1", "inhibition": "4.14% (inactive)"}, {"compound": "Cc1cc(=O)oc2cc(OC(C)C(=O)Nc3nccs3)ccc12", "note": "(stereo unspecified)", "inhibition": "3.57% (inactive)"}, {"compound": "COCCNC(=O)c1cc2c(-c3ccccc3F)nn(C)c2s1", "inhibition": "-5.47% (inactive)"}, {"compound": "COc1ccc(CN2CCCC2C(=O)Nc2ccc(OC)c(OC)c2)cc1OC", "note": "(stereo unspecified)", "inhibition": "1.58% (inactive)"}, {"compound": "CCCCOC(=O)Cc1c(O)c2ccccc2[nH]c1=O", "inhibition": "0.98% (inactive)"}, {"compound": "COc1ccc(C2C(C(=O)N3CCN(c4ccccn4)CC3)CC(=O)N2c2ccc(OC)cc2)cc1", "note": "(stereo unspecified)", "inhibition": "1.09% (inactive)"}, {"compound": "COc1ccc2cc3cc(C(=O)NCCN4CCc5ccccc5C4)oc3nc2c1", "inhibition": "-102% (inactive)"}, {"compound": "COC(=O)C1=CNC=C(C(=O)OC)C1c1cccc(OC)c1", "inhibition": "27.7% (inactive)"}, {"compound": "O=C(C1CCCN(S(=O)(=O)c2cnc[nH]2)C1)N1CCN(Cc2ccccc2)CC1", "note": "(stereo unspecified)", "inhibition": "6.19% (inactive)"}, {"compound": "CN1CC=C2C(C#N)=C(N)C(C#N)(C#N)C(CCc3ccccc3)C2C1", "note": "(stereo unspecified)", "inhibition": "5.88% (inactive)"}, {"compound": "CCCOc1ccccc1-c1nc2c([nH]1)c(=O)[nH]c(=O)n2C", "inhibition": "-0.35% (inactive)"}, {"compound": "CC(C)OCCCn1c(-c2ccco2)nc2nc3ccccc3nc21", "inhibition": "-87.8% (inactive)"}, {"compound": "Cn1c(=O)c2nc(-c3ccccc3)oc2c2ccccc21", "inhibition": "6.54% (inactive)"}, {"compound": "COc1cccc(-c2nnc(Nc3nc4c(F)cccc4s3)o2)c1", "inhibition": "104% (active)"}, {"compound": "COc1cc2c(cc1OC)CN(C(=O)NS(=O)(=O)c1ccc(C)cc1)CC2", "inhibition": "6.18% (inactive)"}, {"compound": "O=S(=O)(c1cccc(-c2cn3cc(Cl)ccc3n2)c1)N1CCOCC1", "inhibition": "4.43% (inactive)"}, {"compound": "CC1=C(C(=O)N2CCOCC2)C(c2ccccc2F)C2=C(CC(C)(C)CC2=O)N1", "note": "(stereo unspecified)", "inhibition": "-1.62% (inactive)"}, {"compound": "O=C(c1cccs1)c1ccc(-c2cccs2)s1", "inhibition": "3.04% (inactive)"}, {"compound": "CC1(C)CC(=O)C(C=Nc2ccccc2C(=O)O)=C(O)C1", "inhibition": "3.67% (inactive)"}, {"compound": "CCN(CC)C(=O)Sc1cccc2cccnc12", "inhibition": "7.36% (inactive)"}, {"compound": "Oc1ccc(N=Cc2ccc(-c3cccs3)s2)cc1", "inhibition": "90.8% (active)"}, {"compound": "COc1cc2cc(CN(CCN3CCCC3)C(=O)Nc3ccc(F)cc3)c(=O)[nH]c2cc1OC", "inhibition": "1.27% (inactive)"}, {"compound": "CCN(CC)CCCN(Cc1cc2cc3c(cc2[nH]c1=O)OCO3)C(=O)Nc1ccccc1OC", "inhibition": "9.73% (inactive)"}, {"compound": "COc1cccc(Cn2c(=S)[nH]c3ccc(N4CCOCC4)cc3c2=O)c1", "inhibition": "3.27% (inactive)"}, {"compound": "CCOC(=O)N1CCC(N2C(=O)c3ccccc3C2Nc2ccc3c(C)cc(=O)oc3c2)CC1", "note": "(stereo unspecified)", "inhibition": "-77% (inactive)"}, {"compound": "CS(=O)(=O)N1CCc2cc(C(=O)N3CCOCC3)ccc21", "inhibition": "5.36% (inactive)"}, {"compound": "COc1ccc(C2C=C(C)Nc3nc(SC)nn32)cc1", "note": "(stereo unspecified)", "inhibition": "-11.2% (inactive)"}, {"compound": "CN1C(=O)Cc2cc(S(=O)(=O)N3CCOCC3)ccc21", "inhibition": "2.06% (inactive)"}, {"compound": "Cc1cc(N2CCOCC2)nc2ccc(NC(=O)CCC(=O)N3CCCC(C)C3)cc12", "note": "(stereo unspecified)", "inhibition": "2.6% (inactive)"}, {"compound": "CC(O)Cn1ccccc1=N", "note": "(stereo unspecified)", "inhibition": "4.32% (inactive)"}, {"compound": "Cc1oc2c(CN3CCOCC3)c(O)ccc2c(=O)c1-c1ccc(Br)cc1", "inhibition": "6.41% (inactive)"}, {"compound": "COc1cc(OC)cc(-c2cc3nc(C)c(CCC(=O)NC(C)CCc4ccco4)c(C)n3n2)c1", "note": "(stereo unspecified)", "inhibition": "-0.26% (inactive)"}, {"compound": "COC(=O)c1[nH]c2cccc(OC)c2c1NC(=O)CCN1CC(C)CC(C)C1", "note": "(stereo unspecified)", "inhibition": "-1.84% (inactive)"}]}]}
